Source: PubChem BioAssay (NCATS)
Values joined by “and” are separate entries in the source; they are usually repeats but may differ in a detail not shown here. Equal entries are not always repeated. Records with an inconclusive call do not appear. Entries that show only a call come without a potency. A number with no mark means an inactive call. Active and inactive are the calls of the source. Calls follow the shape of the dose curve; as a rule, active = well fitted inhibition curve with a large enough effect; inconclusive = small, poorly fitted or top-dose-only effect; inactive = flat fitted curve, though single readings scatter.

Experiments:
CRL-7250 = normal cell line; experiment: Cytotoxic Profiling of Annotated Libraries Using Quantitative High-Throughput Screening (AID 1296008); conditions: Five cell lines viability, CellTiter-Glo ATP luminescence, 48-72 h; max response: active compounds read low
Summary of the method: (§1)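 Cytotoxicity was measured as CellTiter-Glo ATP luminescence, read after 10 min at room temperature. Compound treatment of the cells lasted 48 or 72 hr at 37 degrees Celsius in a qHTS format.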

HEK293 = experiment: as above; conditions: Five cell lines viability, CellTiter-Glo ATP luminescence, 48-72 h; max response: active compounds read low
Summary of the method: as §1

HaCat [1] = experiment: as above; conditions: Five cell lines viability, CellTiter-Glo ATP luminescence, 48-72 h; max response: active compounds read low
Summary of the method: as §1

KB-3-1 = experiment: as above; conditions: Five cell lines viability, CellTiter-Glo ATP luminescence, 48-72 h; max response: active compounds read low
Summary of the method: as §1

NIH3T3 = experiment: as above; conditions: Five cell lines viability, CellTiter-Glo ATP luminescence, 48-72 h; max response: active compounds read low
Summary of the method: as §1

MCC-13 = experiment: qHTS assay to identify novel small-molecules to repurpose for Merkel cell carcinoma treatment (AID 1296009); conditions: MCC and control cell lines, CellTiter-Glo viability, 72 h; series mostly up to 46 µM
Summary of the method: (§2)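 72 hr, 37 degree celsius; NPC 8-pt / MIPE 11-pt dose response; compound pinned in DMSO; CellTiter-Glo, 10 min RT, luminescence; normalized to no-cell and DMSO controls.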

MCC-26 = experiment: as above; conditions: MCC and control cell lines, CellTiter-Glo viability, 72 h; series mostly up to 46 µM
Summary of the method: as §2

MKL-1 = experiment: as above; conditions: MCC and control cell lines, CellTiter-Glo viability, 72 h; series mostly up to 46 µM
Summary of the method: as §2

HEK293T = experiment: as above; conditions: MCC and control cell lines, CellTiter-Glo viability, 72 h; at 44.8 µM (top of the series) unless noted
Summary of the method: as §2

P94_40 = experiment: qHTS profiling for inhibitors of Plasmodium falciparum proliferation (AID 504749); conditions: P. falciparum in erythrocytes, SYBR Green DNA, 72 h; series mostly up to 28.7 µM
Summary of the method: (§3)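 Infected RBCs, 0.3% parasitemia/2.5% Hct final; cpd 72 h, 37 C, 5% CO2; lysis buffer with saponin/triton/SYBR Green I, o/n RT dark; FI 485/535; norm. to artemisinin (0.29 uM) and DMSO.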

PC15 = experiment: as above; conditions: P. falciparum in erythrocytes, SYBR Green DNA, 72 h; series mostly up to 28.7 µM
Summary of the method: as §3

PC26 = experiment: as above; conditions: P. falciparum in erythrocytes, SYBR Green DNA, 72 h; series mostly up to 28.7 µM
Summary of the method: as §3

PC49 = experiment: as above; conditions: P. falciparum in erythrocytes, SYBR Green DNA, 72 h; series mostly up to 28.7 µM
Summary of the method: as §3

SC27B = experiment: as above; conditions: P. falciparum in erythrocytes, SYBR Green DNA, 72 h; series mostly up to 28.7 µM
Summary of the method: as §3

TAB109 = experiment: as above; conditions: P. falciparum in erythrocytes, SYBR Green DNA, 72 h; series mostly up to 28.7 µM
Summary of the method: as §3

TAB113 = experiment: as above; conditions: P. falciparum in erythrocytes, SYBR Green DNA, 72 h; series mostly up to 28.7 µM
Summary of the method: as §3

TAB165 = experiment: as above; conditions: P. falciparum in erythrocytes, SYBR Green DNA, 72 h; series mostly up to 28.7 µM
Summary of the method: as §3

PAD = experiment: as above; conditions: P. falciparum in erythrocytes, SYBR Green DNA, 72 h; series mostly up to 28.7 µM
Summary of the method: as §3

W2 = experiment: as above; conditions: P. falciparum in erythrocytes, SYBR Green DNA, 72 h; series mostly up to 28.7 µM
Summary of the method: as §3

HACAT [2] = experiment: qHTS assay to identify novel small-molecules to repurpose for Merkel cell carcinoma treatment (AID 1296009); conditions: MCC and control cell lines, CellTiter-Glo viability, 72 h; at 44.8 µM (top of the series) unless noted
Summary of the method: as §2
Also: nearly all actives have a fitted effect of over 60% in size.
Potency is read from the fitted curve at half-maximal effect.

CN(C)CC/C=C1/c2ccccc2COc2ccc(CC(=O)O)cc21
max response (CRL-7250): 2.78%
max response (HEK293): 1.17%
max response (HaCat [1]): -4.81%
max response (KB-3-1): -7.2%
max response (NIH3T3): -1.64%
Potency (MCC-13): inactive
Potency (MCC-26): inactive
Potency (MKL-1): inactive

CNC(=O)CN(CCN(CCN(CC(=O)[O-])CC(=O)NC)CC(=O)[O-])CC(=O)[O-].O.[Gd+3]
outcome (CRL-7250): inactive
outcome (HEK293): inactive
max response (HaCat [1]): -1.56%
max response (KB-3-1): -5.37% and -4.64%
max response (NIH3T3): -1.76%
outcome (HEK293T): inactive
Potency (MCC-13): inactive
Potency (MCC-26): inactive
Potency (MKL-1): inactive

Oc1cc(O)c2c(c1)O[C@H](c1ccc(O)c(O)c1)[C@H](O)C2
max response (CRL-7250): -5.79%
outcome (HEK293): inactive
max response (HaCat [1]): 4.8%
max response (KB-3-1): -0.959%
max response (NIH3T3): -0.255%
outcome (HEK293T): inactive
Potency (MCC-13): inactive
Potency (MCC-26): inactive
Potency (MKL-1): inactive

COc1cccc2c1C(=O)c1c(O)c3c(c(O)c1C2=O)C[C@@](O)(C(=O)CO)C[C@@H]3O[C@H]1C[C@H](N)[C@H](O)[C@H](C)O1
Potency (CRL-7250): 1.33 µM (active)
Potency (HEK293): 266 nM (active)
Potency (HaCat [1]): 0.944 µM (active)
max response (KB-3-1): -13.1%
Potency (NIH3T3): 0.15 µM (active)
Potency (MCC-13): 5.96 µM (active)
Potency (MCC-26): 2.11 µM (active)
Potency (MKL-1): 0.211 µM (active)

OCc1ccccc1O
Potency (P94_40): inactive
Potency (PC15): inactive
Potency (PC26): inactive
Potency (PC49): inactive
Potency (SC27B): inactive
Potency (TAB109): inactive
Potency (TAB113): inactive
Potency (TAB165): inactive
max response (CRL-7250): 2.81%
outcome (HEK293): inactive
max response (HaCat [1]): -18.5%
max response (KB-3-1): -3.85%
max response (NIH3T3): 3.42%
outcome (HEK293T): inactive
Potency (MCC-13): inactive
Potency (MCC-26): inactive
Potency (MKL-1): inactive

COC(=O)C1=C(C)NC(C)=C(C(=O)O[C@@H]2CCCN(Cc3ccccc3)C2)[C@@H]1c1cccc([N+](=O)[O-])c1
Potency (CRL-7250): 15 µM (active)
Potency (HEK293): 11.9 µM (active) and 8.2 µM (active)
max response (HaCat [1]): -9.72%
max response (KB-3-1): 7.74%
max response (NIH3T3): -11.8% and -29.4%
Potency (MCC-13): inactive
Potency (MCC-26): inactive
Potency (MKL-1): inactive

CC(C)(C(=O)c1cccnc1)c1cccnc1
Potency (P94_40): inactive
Potency (PAD): inactive
Potency (PC15): inactive
Potency (PC26): inactive
Potency (SC27B): inactive
Potency (TAB109): inactive
Potency (TAB113): inactive
Potency (TAB165): inactive
Potency (W2): inactive
max response (CRL-7250): -2.01%
outcome (HEK293): inactive
max response (HaCat [1]): 3.03%
max response (KB-3-1): 11%
outcome (NIH3T3): inactive
outcome (HEK293T): inactive
Potency (MCC-13): inactive
Potency (MCC-26): inactive
Potency (MKL-1): inactive

CN1CCC[C@@H]1c1cccnc1
Potency (P94_40): inactive
Potency (PAD): inactive
Potency (PC15): inactive
Potency (PC26): inactive
Potency (PC49): inactive
Potency (SC27B): inactive
Potency (TAB109): inactive
Potency (TAB113): inactive
Potency (TAB165): inactive
Potency (W2): inactive
max response (CRL-7250): -7.79%
max response (HEK293): -4.75%
outcome (HaCat [1]): inactive
max response (KB-3-1): -0.673%
max response (NIH3T3): 0.585%
outcome (HACAT [2]): inactive
Potency (MCC-13): inactive
Potency (MKL-1): inactive

CN(C)CCOc1ccccc1Cc1ccccc1
Potency (PC49): 2.51 µM (active)
Potency (TAB109): 3.16 µM (active)
Potency (W2): 0.0536 µM (active)
outcome (CRL-7250): inactive
max response (HEK293): -12.7%
outcome (HaCat [1]): inactive
max response (KB-3-1): -14.6%
max response (NIH3T3): -2.31%
outcome (HACAT [2]): inactive
Potency (MCC-13): inactive
Potency (MCC-26): inactive
Potency (MKL-1): inactive

CCCCCCCCCCCCCCCCCC(=O)OCC(O)CO (centres undefined)
Potency (P94_40): inactive
Potency (PAD): inactive
Potency (PC15): inactive
Potency (PC26): inactive
Potency (PC49): inactive
Potency (SC27B): inactive
Potency (TAB109): inactive
Potency (TAB113): inactive
Potency (TAB165): inactive
Potency (W2): inactive
outcome (CRL-7250): inactive
max response (HEK293): -6.82%
max response (HaCat [1]): 4.32%
max response (KB-3-1): -3.37%
max response (NIH3T3): 1.82%
Potency (MCC-13): inactive
Potency (MCC-26): inactive
Potency (MKL-1): inactive

CCN(CCCCOC(=O)c1ccc(OC)c(OC)c1)C(C)Cc1ccc(OC)cc1 (centres undefined)
outcome (CRL-7250): inactive
max response (HEK293): -15.6%
outcome (HaCat [1]): inactive
max response (KB-3-1): -8.65%
max response (NIH3T3): -18.2%
outcome (HACAT [2]): inactive
Potency (MCC-13): inactive
Potency (MKL-1): inactive

C=CCc1ccc(O)c(OC)c1
Potency (P94_40): inactive
Potency (PAD): inactive
Potency (PC15): inactive
Potency (PC26): inactive
Potency (PC49): inactive
Potency (SC27B): inactive
Potency (TAB109): inactive
Potency (TAB113): inactive
Potency (TAB165): inactive
Potency (W2): inactive
outcome (CRL-7250): inactive
outcome (HEK293): inactive
max response (HaCat [1]): -0.0642%
max response (KB-3-1): 3.55%
max response (NIH3T3): 3.27%
outcome (HEK293T): inactive
Potency (MCC-13): inactive
Potency (MCC-26): inactive
Potency (MKL-1): inactive

O=C1OCCN1/N=C/c1ccc([N+](=O)[O-])o1
Potency (PC15): inactive
Potency (TAB109): 7.94 µM (active)
Potency (TAB165): 11.2 µM (active)
Potency (W2): 15.1 µM (active)
max response (CRL-7250): -8.39%
max response (HEK293): -25%
outcome (HaCat [1]): inactive
max response (KB-3-1): -3.42%
outcome (NIH3T3): inactive
outcome (HACAT [2]): inactive
Potency (MCC-13): inactive
Potency (MCC-26): inactive
